# Legend:
# [1] = biological target: Ribosomal protein S6 kinase beta-1 (Homo sapiens) (UniProt P23443); details: at 1 µM
# [2] = biological target: Ribosomal protein S6 kinase beta-1 (Homo sapiens) (UniProt P23443); details: at 10 µM
# [3] = biological target: Serine/threonine-protein kinase Nek6 (Homo sapiens) (UniProt Q9HC98); details: at 1 µM
# [4] = biological target: Serine/threonine-protein kinase Nek6 (Homo sapiens) (UniProt Q9HC98); details: at 10 µM
# [5] = biological target: Serine/threonine-protein kinase Nek7 (Homo sapiens) (UniProt Q8TDX7); details: at 1 µM
# [6] = biological target: Serine/threonine-protein kinase Nek7 (Homo sapiens) (UniProt Q8TDX7); details: at 10 µM
# [7] = biological target: T1, Serine/threonine-protein kinase NLK (Homo sapiens) (UniProt Q9UBE8); details: at 1 µM
# T1 sequence (whole entry): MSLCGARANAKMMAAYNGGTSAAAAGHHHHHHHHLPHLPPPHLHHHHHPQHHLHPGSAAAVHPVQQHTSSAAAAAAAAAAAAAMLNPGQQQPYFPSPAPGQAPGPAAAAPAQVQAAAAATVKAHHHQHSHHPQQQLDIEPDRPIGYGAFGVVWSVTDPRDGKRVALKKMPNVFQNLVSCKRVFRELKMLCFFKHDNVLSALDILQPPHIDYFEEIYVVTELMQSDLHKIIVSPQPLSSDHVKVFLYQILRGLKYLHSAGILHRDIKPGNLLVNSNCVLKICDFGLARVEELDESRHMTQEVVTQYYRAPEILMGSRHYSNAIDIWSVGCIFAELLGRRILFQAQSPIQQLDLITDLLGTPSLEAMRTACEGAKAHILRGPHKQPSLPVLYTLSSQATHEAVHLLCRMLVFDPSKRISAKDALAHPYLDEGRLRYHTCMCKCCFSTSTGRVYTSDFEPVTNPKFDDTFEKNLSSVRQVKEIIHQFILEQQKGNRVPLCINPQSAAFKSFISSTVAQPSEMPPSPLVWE
# [8] = biological target: T1, Serine/threonine-protein kinase NLK (Homo sapiens); details: at 10 µM
# [9] = biological target: Serine/threonine-protein kinase PAK 2 (Homo sapiens) (UniProt Q13177); details: at 1 µM
# [10] = biological target: Serine/threonine-protein kinase PAK 2 (Homo sapiens) (UniProt Q13177); details: at 10 µM
# Chain of Serine/threonine-protein kinase Nek7 (Homo sapiens) (Q8TDX7 whole entry, looked up): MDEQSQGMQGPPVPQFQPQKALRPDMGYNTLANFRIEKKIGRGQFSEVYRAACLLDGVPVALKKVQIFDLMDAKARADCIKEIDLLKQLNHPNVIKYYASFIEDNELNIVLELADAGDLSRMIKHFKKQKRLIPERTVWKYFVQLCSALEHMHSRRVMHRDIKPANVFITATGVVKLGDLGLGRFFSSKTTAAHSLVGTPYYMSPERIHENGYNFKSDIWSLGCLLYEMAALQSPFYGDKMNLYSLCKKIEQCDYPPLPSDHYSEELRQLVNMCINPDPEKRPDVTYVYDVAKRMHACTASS
# Chain of Ribosomal protein S6 kinase beta-1 (Homo sapiens) (P23443 whole entry, looked up): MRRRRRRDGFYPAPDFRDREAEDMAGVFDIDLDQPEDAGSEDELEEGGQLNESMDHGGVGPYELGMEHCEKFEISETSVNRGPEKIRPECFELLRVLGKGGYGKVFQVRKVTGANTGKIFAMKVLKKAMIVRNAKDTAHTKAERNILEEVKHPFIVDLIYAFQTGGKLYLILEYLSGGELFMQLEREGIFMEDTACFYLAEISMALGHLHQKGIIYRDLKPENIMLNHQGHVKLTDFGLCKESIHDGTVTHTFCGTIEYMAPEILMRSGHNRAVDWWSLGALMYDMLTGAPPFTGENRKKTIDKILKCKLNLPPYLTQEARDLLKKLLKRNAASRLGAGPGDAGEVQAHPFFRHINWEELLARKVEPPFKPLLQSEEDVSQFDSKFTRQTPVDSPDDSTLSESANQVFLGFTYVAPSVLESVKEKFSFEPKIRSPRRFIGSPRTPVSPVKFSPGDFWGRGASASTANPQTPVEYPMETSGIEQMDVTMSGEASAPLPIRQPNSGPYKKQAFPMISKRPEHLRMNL
# Chain of Serine/threonine-protein kinase PAK 2 (Homo sapiens) (Q13177 whole entry): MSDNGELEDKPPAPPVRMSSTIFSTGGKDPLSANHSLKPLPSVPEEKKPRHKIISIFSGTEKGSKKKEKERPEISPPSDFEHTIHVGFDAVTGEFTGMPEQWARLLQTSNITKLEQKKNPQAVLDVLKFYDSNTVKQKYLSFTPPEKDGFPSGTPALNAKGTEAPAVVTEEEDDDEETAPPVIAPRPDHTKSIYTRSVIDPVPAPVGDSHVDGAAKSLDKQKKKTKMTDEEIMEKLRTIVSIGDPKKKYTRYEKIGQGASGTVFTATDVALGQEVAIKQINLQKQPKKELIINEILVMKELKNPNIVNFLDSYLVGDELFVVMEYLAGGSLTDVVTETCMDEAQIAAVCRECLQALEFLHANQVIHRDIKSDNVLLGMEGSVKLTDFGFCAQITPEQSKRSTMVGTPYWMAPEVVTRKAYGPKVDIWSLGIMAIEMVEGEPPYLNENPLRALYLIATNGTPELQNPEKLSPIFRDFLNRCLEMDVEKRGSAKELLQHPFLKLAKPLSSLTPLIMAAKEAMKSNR
# Chain of Serine/threonine-protein kinase Nek6 (Homo sapiens) (Q9HC98 whole entry): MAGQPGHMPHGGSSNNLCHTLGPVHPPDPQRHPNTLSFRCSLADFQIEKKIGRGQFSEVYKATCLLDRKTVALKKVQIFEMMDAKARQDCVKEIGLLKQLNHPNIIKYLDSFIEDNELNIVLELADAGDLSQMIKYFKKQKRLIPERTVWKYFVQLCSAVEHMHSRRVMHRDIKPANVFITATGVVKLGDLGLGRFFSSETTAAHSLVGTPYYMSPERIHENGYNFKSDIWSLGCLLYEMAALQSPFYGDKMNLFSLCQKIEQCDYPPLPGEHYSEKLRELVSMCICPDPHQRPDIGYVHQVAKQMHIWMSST
SMILES,residual activity [1] [%],residual activity [2] [%],residual activity [3],residual activity [4] [%],residual activity [5],residual activity [6],residual activity [7] [%],residual activity [8] [%],residual activity [9] [%],residual activity [10] [%]
Nc1ncnc2c1c(-c1ccc(Oc3ccccc3)cc1)cn2C1CCCC1,67,45,78% (inactive),99,97% (inactive),105% (inactive),81,41,98,61
O=c1cc(N2CCOCC2)oc2c1ccc1ccccc12,74,41,100% (inactive),106,103% (inactive),95% (inactive),108,80,97,89
Nc1ncnc2[nH]nc(Nc3ccc(F)cc3)c12,91,61,118% (inactive),106,100% (inactive),96% (inactive),93,55,106,109
N#C/C(=C1/Nc2ccccc2S1)c1ccnc(NCCc2cccnc2)n1,72,39,119% (inactive),–,–,–,–,–,–,–
COc1cc2c(cc1OC)-c1n[nH]c(Nc3cccc(F)c3)c1C2,63,79,–,–,–,113% (inactive),54,17,–,–
O=S(=O)(NCCNC/C=C/c1ccc(Br)cc1)c1cccc2cnccc12,13,5,–,–,–,–,–,–,–,–
CC(C)(C)n1nc(Cc2cccc3ccccc23)c2c(N)ncnc21,118,96,94% (inactive),116,90% (inactive),–,44,15,98,49
CCN(CC)CCNC(=O)c1c(C)[nH]c(/C=C2\C(=O)Nc3ccc(Cl)cc32)c1C,24,4,–,–,–,–,–,–,–,–
NC(=O)c1ccc(-c2nc(-c3ccc4c(c3)OCCO4)c(-c3ccccn3)[nH]2)cc1,74,86,–,–,–,–,–,–,–,–
NC(=O)Nc1sc(-c2ccc(F)cc2)cc1C(N)=O,78,39,104% (inactive),106,102% (inactive),103% (inactive),89,61,93,71
COc1ccc(-c2cnc3c(-c4ccsc4)cnn3c2)cc1,72,66,–,–,–,–,–,–,–,–
O=C1NC(=O)c2c1c1c3ccccc3[nH]c1n1cncc21,68,28,98% (inactive),90,100% (inactive),86% (inactive),89,72,98,89
CCCC(=O)Oc1ccc2[nH]c(C(=O)c3cc4ccccc4[nH]3)cc2c1,104,91,89% (inactive),–,91% (inactive),93% (inactive),90,108,102,86
COc1cc2ncnc(Nc3cccc(Cl)c3)c2cc1OC,82,59,109% (inactive),117,102% (inactive),115% (inactive),–,–,126,111
CC(C)[C@H](CO)Nc1nc(Nc2cc(N)cc(Cl)c2)c2ncn(C(C)C)c2n1,86,39,–,–,–,–,–,–,–,–
CC(C)c1nn(-c2c(Cl)cccc2Cl)c2nc(Cc3ccc(OCCO)cc3)[nH]c(=O)c12,81,59,–,–,87% (inactive),84% (inactive),88,46,88,69
O=C(c1ccccc1)c1ccc(N2CCOCC2)cc1O,77,53,92% (inactive),–,116% (inactive),–,–,63,–,–
COc1cc2nccc(Oc3ccc(NC(=S)NC(=O)c4ccccc4C)cc3)c2cc1OC,66,61,95% (inactive),–,98% (inactive),91% (inactive),81,60,98,87
COc1cc2nccc(Oc3ccc(NC(=O)Nc4cc(C)on4)c(Cl)c3)c2cc1OC,76,53,–,–,98% (inactive),103% (inactive),77,42,–,–
O=c1cc(N2CCNCC2)oc2c(-c3ccccc3)cccc12,69,65,80% (inactive),–,104% (inactive),95% (inactive),99,77,98,80
COc1ccc2c(c1)c(C1=C(c3c[nH]c4ccccc34)C(=O)NC1=O)cn2CCCN(C)C,22,2,–,107,–,–,–,–,–,–

SMILES,residual activity [1] [%],residual activity [2] [%],residual activity [3],residual activity [4] [%],residual activity [5],residual activity [6],residual activity [7] [%],residual activity [8] [%],residual activity [9] [%],residual activity [10] [%]
O=C(O)/C=C/c1cc(Br)c(Br)c(Br)c1Br,84,70,96% (inactive),86,–,–,–,–,97,95
CCOc1nc(NC(=O)Cc2cc(OC)ccc2OC)cc(N)c1C#N,140,100,–,–,–,–,–,–,–,–
O=C1Cc2c([nH]c3ccc([N+](=O)[O-])cc23)-c2ccccc2N1,106,103,115% (inactive),118,106% (inactive),104% (inactive),–,–,43,30
COc1ccc(COc2ccc(Cc3cnc(N)nc3N)cc2OC)cc1,80,51,–,–,–,–,–,–,–,–
Cn1c2ccccc2c2c3c(c4c5ccccc5n(CCC#N)c4c21)CNC3=O,1,4,93% (inactive),113,95% (inactive),80% (inactive),50,41,101,–
O=C1NC(=O)C(c2c[nH]c3ccccc23)=C1c1c[nH]c2ccccc12,48,5,117% (inactive),127,–,–,–,71,–,–
Nc1ncnc2c1cnn2-c1ccccc1,84,63,99% (inactive),–,87% (inactive),85% (inactive),88,80,–,97
N#Cc1c(NC(=O)c2cccc3ccccc23)sc2c1CCCC2,91,68,–,93,–,–,–,–,93,–
Oc1cccc(-c2nc(N3CCOCC3)c3oc4ncccc4c3n2)c1,68,84,–,–,100% (inactive),96% (inactive),–,–,–,–
O=C1Cc2c([nH]c3ccc(Br)cc23)-c2ccccc2N1,66,53,–,–,100% (inactive),94% (inactive),83,54,91,75
CCN1/C(=C/C(C)=O)Sc2ccc(OC)cc21,–,–,–,–,–,–,76,77,–,–
Cc1cc(C)c(/C=C2\C(=O)Nc3ccccc32)[nH]1,–,–,–,–,101% (inactive),–,–,–,–,–
O=C1C(Cl)=C(N2C(=O)CCC2=O)C(=O)c2ccccc21,–,67,–,–,–,96% (inactive),95,88,101,98
O=S(=O)(c1cccc2cnccc12)N1CCCNCC1,–,25,–,–,–,–,–,–,–,–
NC(=O)c1cccc(-c2cc(Nc3ccc(OC(F)(F)F)cc3)ncn2)c1,97,74,–,–,–,–,94,40,–,–
COc1ccc(CNC(=O)Nc2ncc([N+](=O)[O-])s2)cc1,–,–,114% (inactive),103,–,–,–,–,–,–
Nc1nccc(-c2c(-c3ccc(F)cc3)ncn2C2CCNCC2)n1,74,49,–,–,–,–,34,9,–,–
CCCCc1c(-c2ccc(OC)cc2)[nH]c2nccnc12,–,70,113% (inactive),100,–,112% (inactive),83,–,112,103
O=C1NC(=O)C(c2cn(CCCO)c3ncccc23)=C1c1cnccn1,91,76,–,–,–,–,98,93,89,99
O=c1c(-c2ccc(F)cc2)c(-c2ccncc2)[nH]n1-c1ccc(Cl)cc1,129,–,101% (inactive),–,–,–,42,12,–,–
CN(C)S(=O)(=O)c1ccc2c(c1)/C(=C/c1cc3c([nH]1)CCCC3)C(=O)N2,–,–,115% (inactive),114,111% (inactive),–,91,93,–,–

SMILES,residual activity [1] [%],residual activity [2] [%],residual activity [3],residual activity [4] [%],residual activity [5],residual activity [6],residual activity [7] [%],residual activity [8] [%],residual activity [9] [%],residual activity [10] [%]
O=c1cc(N2CCOCC2)oc2c(-c3ccccc3)cccc12,–,63,–,–,–,–,–,72,–,–
O=C(Nc1ccc(Cl)cc1)c1ccccc1NCc1ccncc1,135,–,–,–,–,120% (inactive),–,–,–,–
O=C1Nc2ccccc2/C1=C\c1c(Cl)[nH]c2ccccc12,87,54,–,–,–,142% (inactive),–,73,–,–
Nc1nc(Nc2ccc(S(N)(=O)=O)cc2)nn1C(=O)c1c(F)cccc1F,–,–,105% (inactive),115,111% (inactive),105% (inactive),75,34,118,–
Fc1ccc(-c2nc3n(c2-c2ccncc2)CCS3)cc1,92,62,–,–,–,–,52,20,–,–
COc1ccc(Cl)cc1NC(=O)Nc1cc(C)nc2ccccc12,97,62,–,–,–,–,99,82,–,–
O=C(c1cc2cc(O)ccc2[nH]1)c1cc2cc(O)ccc2[nH]1,73,18,–,–,–,–,61,19,100,83
O=C(CCCc1ccc(-c2ccccc2F)cc1)Nc1ccc(O)cc1,–,–,112% (inactive),127,–,–,106,100,106,–
CC(C)N(CCC(=O)c1ccc2ccccc2c1)Cc1ccccc1,77,53,–,–,–,–,–,–,–,81
N#C/C(=C\c1ccc(O)c(O)c1)C(=O)NCc1ccccc1,–,65,–,–,101% (inactive),125% (inactive),–,–,103,85
Cn1sc(=O)n(Cc2ccccc2)c1=O,67,57,–,–,–,–,82,92,97,91
c1ccc(-c2cnc(Nc3ccc(OCCN4CCCC4)cc3)s2)cc1,61,52,–,–,–,–,112,56,–,–
CN([C@@H](Cc1ccc(OS(=O)(=O)c2cccc3cnccc23)cc1)C(=O)N1CCN(c2ccccc2)CC1)S(=O)(=O)c1cccc2cnccc12,–,–,–,–,–,–,100,99,–,98
O=C1NC(=O)C(c2cn(CCCn3ccnc3)c3ccccc23)=C1Nc1ccccc1,23,6,–,–,–,–,–,–,107,67
CCCCc1c(-c2ccc(O)cc2)[nH]c2nccnc12,88,54,–,–,–,–,88,59,–,–
O=C(NC(NC(=S)Nc1ccc(F)c([N+](=O)[O-])c1)C(Cl)(Cl)Cl)C(c1ccccc1)c1ccccc1 (stereo unspecified),141,99,–,–,–,96% (inactive),103,101,–,–
Nc1n[nH]c2nc3ccccc3nc12,78,47,–,–,–,–,97,91,–,–
NCCNc1ncc(C(N)=O)c(Nc2cccc(C(F)(F)F)c2)n1,–,–,–,111,–,–,106,81,–,–
CC(C)(C)c1nc2c3ccc(F)cc3c3c(=O)[nH]ccc3c2[nH]1,47,44,–,–,–,–,34,19,–,–
CSc1nc(-c2ccc(F)cc2)c(-c2ccnc(NC(C)c3ccccc3)c2)[nH]1 (stereo unspecified),–,–,–,–,–,–,69,14,100,87
O=C1Nc2ccc(Cl)cc2/C1=C/c1cc(Cl)c(O)c(Cl)c1,60,40,–,–,–,–,47,15,97,75
